Our source for the Potency values is PubChem BioAssay (Tox21).

Experiment [1] can be described thus: qHTS assay to identify small molecule antagonists of the estrogen related receptor (ERR) signaling pathway from Tox21 library - cell viability counter screen (AID 1224834). Also: nearly all actives have a fitted effect of over 30% in size. Also: potency is read from the fitted curve at half-maximal effect. The gist of the method:
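Cytotoxicity of test substances is gauged in the same ERR cells used for the antagonist screen, after 17.5 h of compound treatment at 37 C, by CellTiter-Fluor fluorescence measured after 30 min.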

The target of experiment [2] is Luciferin 4-monooxygenase (Photinus pyralis) (UniProt P08659). Kind of experiment: qHTS assay to identify small molecule inhibitors of firefly luciferase (AID 1224835). Also: nearly all actives have a fitted effect of over 25% in size. Also: potency is read from the fitted curve at half-maximal effect. A digest of the protocol: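 Quantitative HTS format; KM concentrations of both substrates. Purified P. pyralis FLuc activity quantified from luminescence images.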
Sequence of Luciferin 4-monooxygenase (Photinus pyralis) (P08659 whole entry, looked up): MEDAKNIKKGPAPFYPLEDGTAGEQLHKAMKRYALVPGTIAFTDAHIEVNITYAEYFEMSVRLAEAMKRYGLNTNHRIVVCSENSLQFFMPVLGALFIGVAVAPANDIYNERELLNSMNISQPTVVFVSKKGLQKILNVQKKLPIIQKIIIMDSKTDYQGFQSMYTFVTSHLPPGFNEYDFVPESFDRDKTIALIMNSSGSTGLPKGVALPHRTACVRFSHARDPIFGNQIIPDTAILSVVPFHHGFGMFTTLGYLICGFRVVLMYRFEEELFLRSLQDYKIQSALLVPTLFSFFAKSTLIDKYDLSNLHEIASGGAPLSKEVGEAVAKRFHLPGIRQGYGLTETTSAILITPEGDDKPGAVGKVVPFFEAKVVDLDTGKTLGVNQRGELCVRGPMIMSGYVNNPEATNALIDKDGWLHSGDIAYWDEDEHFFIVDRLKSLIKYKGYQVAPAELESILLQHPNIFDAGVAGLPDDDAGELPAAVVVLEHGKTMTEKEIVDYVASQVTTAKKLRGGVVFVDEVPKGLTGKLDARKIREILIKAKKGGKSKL
A general note: qHTS replaces the single test concentration by a dilution series.

Experiment [3] in a line: qHTS assay to identify small molecule agonists of the constitutive androstane receptor (CAR) signaling pathway - cell viability counter screen (AID 1224836). Also: nearly all actives have a fitted effect of over 45% in size. Also: potency is read from the fitted curve at half-maximal effect. The gist of the method:
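HepG2-CYP2B6-hCAR, 2500 cells/well, 4 h pre-incubation; cpd 15 conc + PK11195 0.75 uM final; 23 h, 37 C/5% CO2; CellTiter-Fluor, fluorescence.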

Experiment [4] in a line: qHTS assay to identify small molecule antagonists of the estrogen related receptor signaling pathway with the pleiotropic PPARgamma coactivator (PGC) from Tox21 10K library - cell viability counter screen (AID 1224840; active = well fitted cell-killing curve with a large enough effect in the repeat runs, not every such curve was filed as active; also: nearly all actives have a fitted effect of over 40% in size; also: potency is read from the fitted curve at half-maximal effect). A digest of the protocol:
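Step one, plate 2,000 PGC/ERR cells per well; step two, incubate 6 h at 37 C/5% CO2; step three, pin-transfer compounds; step four, incubate 17.5 h; step five, add CellTiter-Fluor and read fluorescence after 30 min.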

Experiment [5] can be described thus: qHTS assay to identify small molecule antagonists of the estrogen related receptor signaling pathway with the pleiotropic PPARgamma coactivator (PGC) from Tox21 10K library (AID 1224841; call rule not given here; also: actives are mostly falling curves and most rising ones were filed inactive; nearly all actives have a fitted effect of over 50% in size; also: potency is read from the fitted curve at half-maximal effect). A digest of the protocol: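 Antagonism in this quantitative HTS is taken from loss of luciferase signal in PGC/ERR cells. Cells (2,000/well) are treated with compounds in DMSO after a 6 h settling period and read by One-Glo luminescence after 18 h.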

The nature of experiment [6]: qHTS assay to identify small molecule agonists of the estrogen related receptor signaling pathway with the pleiotropic PPARgamma coactivator (PGC) from Tox21 10K library (AID 1224842). Also: nearly all actives have a fitted effect of over 15% in size. Also: potency is read from the fitted curve at half-maximal effect. The gist of the method: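 PGC/ERR reporter cells (NTP line) were seeded 2,000 per well, rested 6 h at 37 C/5% CO2, then pin-dosed with compounds in DMSO for 18 h at 37 C; luciferase read by One-Glo luminescence after 30 min at room temperature.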

The target in experiment [7] is Nuclear receptor subfamily 1 group I member 3 (Homo sapiens) (UniProt Q14994). Briefly: qHTS assay to identify small molecule antagonists of the constitutive androstane receptor (CAR) signaling pathway (AID 1224838). Also: nearly all actives have a fitted effect of over 40% in size. Also: potency is read from the fitted curve at half-maximal effect. The gist of the method: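 Compounds were titrated across 15 concentrations onto HepG2 cells double-stably expressing hCAR and a CYP2B6-2.2kb reporter, together with 50 nM CITCO (final). After 24 h at 37 C, luciferase activity was measured by luminescence.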
Sequence of Nuclear receptor subfamily 1 group I member 3 (Homo sapiens) (Q14994 whole entry, looked up): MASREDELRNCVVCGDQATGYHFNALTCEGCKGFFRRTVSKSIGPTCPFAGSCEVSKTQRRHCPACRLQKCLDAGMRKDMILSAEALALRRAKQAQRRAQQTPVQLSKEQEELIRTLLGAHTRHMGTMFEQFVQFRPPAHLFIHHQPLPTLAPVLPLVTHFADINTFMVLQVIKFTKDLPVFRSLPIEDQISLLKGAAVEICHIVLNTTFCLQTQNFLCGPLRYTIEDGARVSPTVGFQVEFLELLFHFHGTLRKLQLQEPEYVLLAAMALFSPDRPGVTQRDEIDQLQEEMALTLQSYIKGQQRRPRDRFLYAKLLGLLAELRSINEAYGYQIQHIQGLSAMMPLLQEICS

For experiment [8] the target is unchanged. Kind of experiment: qHTS assay to identify small molecule agonists of the constitutive androstane receptor (CAR) signaling pathway (AID 1224839). Also: series mostly up to about 92 µM; nearly all actives have a fitted effect of over 15% in size. A digest of the protocol:
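HepG2-CYP2B6-hCAR cells, 2500/well, 4 h pre-incubation; compounds 15 conc.; PK11195 0.75 uM final; 24 h, 37 C/5% CO2; ONE-Glo luciferase read.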

For experiment [9], the target named is Thyrotropin receptor (Homo sapiens) (UniProt P16473). Kind of experiment: qHTS assay to identify small molecule agonists of the thyroid stimulating hormone receptor (TSHR) signaling pathway (AID 1224843; calls by dose curve; also: nearly all actives have a fitted effect of over 45% in size). A digest of the protocol:
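Cell line HEK293 with TSHR; density 800/well. Exposure 30 min RT. Readout HTRF cAMP (cAMP-d2/anti-cAMP-cryptate), 1 h RT before reading.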

Experiment [10] in a line: qHTS assay to identify small molecule antagonists of the constitutive androstane receptor (CAR) signaling pathway - cell viability counter screen (AID 1224837). Also: nearly all actives have a fitted effect of over 45% in size. Also: potency is read from the fitted curve at half-maximal effect. The gist of the method: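 Multiplexed cytotoxicity read-out for the CAR antagonist screen: double-stable HepG2-CYP2B6-hCAR cells co-treated with 50 nM CITCO (final) and compound over 15 concentrations, incubated 23 hr, then assessed by CellTiter-Fluor fluorescence.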

Records with an inconclusive call do not appear. Calls of active or inactive are those of the source. Unless noted, calls follow the shape of the dose curve; as a rule, active = well fitted curve in the direction sought with a large enough effect in the repeat runs; inconclusive = weak or mixed curves; inactive = no such curve, though single readings can be large; an effect the other way counts as inactive or inconclusive.

Sequence of Thyrotropin receptor (Homo sapiens) (P16473 whole entry, looked up): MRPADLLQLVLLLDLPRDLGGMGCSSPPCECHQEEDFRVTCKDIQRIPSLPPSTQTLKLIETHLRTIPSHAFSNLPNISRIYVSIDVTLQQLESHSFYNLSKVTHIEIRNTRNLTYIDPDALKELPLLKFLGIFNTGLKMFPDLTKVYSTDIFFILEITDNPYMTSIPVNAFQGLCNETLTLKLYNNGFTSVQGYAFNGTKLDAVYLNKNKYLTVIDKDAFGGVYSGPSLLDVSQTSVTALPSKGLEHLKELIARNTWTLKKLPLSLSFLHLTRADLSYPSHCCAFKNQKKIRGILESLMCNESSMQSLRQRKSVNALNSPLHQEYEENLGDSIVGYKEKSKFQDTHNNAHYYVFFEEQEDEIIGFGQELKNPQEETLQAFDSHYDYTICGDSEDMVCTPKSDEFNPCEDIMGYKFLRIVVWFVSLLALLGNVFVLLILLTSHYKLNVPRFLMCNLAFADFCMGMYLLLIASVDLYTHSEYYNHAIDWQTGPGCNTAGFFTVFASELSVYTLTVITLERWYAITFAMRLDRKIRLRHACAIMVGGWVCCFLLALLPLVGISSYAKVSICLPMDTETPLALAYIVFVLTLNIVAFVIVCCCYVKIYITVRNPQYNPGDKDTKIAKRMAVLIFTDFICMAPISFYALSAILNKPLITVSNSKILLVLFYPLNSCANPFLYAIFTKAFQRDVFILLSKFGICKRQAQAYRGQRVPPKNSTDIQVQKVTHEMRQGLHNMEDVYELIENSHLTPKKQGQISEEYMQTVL

For `CCCCCC[C@@H](O)C/C=C\CCCCCCCC(=O)OCC(O)CO` (some centres not stated), the Potency result in experiment [1], in [2], in experiment [3], in [4], in [5] and in experiment [6] was “inactive” in each case.
With `CC(C)c1nc(CN(C)C(=O)N[C@H](C(=O)N[C@@H](Cc2ccccc2)C[C@H](O)[C@H](Cc2ccccc2)NC(=O)OCc2cncs2)C(C)C)cs1`, the Potency is 13.3 µM (active) in experiment [1] and 23.7 µM (active) in experiment [5]. Besides, the Potency entry in experiment [2], in experiment [7], in [8], in [6] and in experiment [9] was “inactive” in each case.
As for `O=C1C(=O)c2ccccc2C(O)=C1C1CCC(c2ccc(Cl)cc2)CC1` (configuration not stated), the Potency entry in experiment [1], in experiment [2], in experiment [4] and in experiment [6] was “inactive” throughout.
Consider `O=C=Nc1ccc(Cl)c(Cl)c1`, for which the Potency result in [1], in [3], in experiment [10], in [7], in experiment [8] and in experiment [4] was “inactive” throughout. In addition, the Potency entry in experiment [5], in experiment [6] and in experiment [9] was “inactive” in each case.
`Clc1cc(Cl)nc(Cl)n1`: the Potency result in experiment [1], in experiment [2], in experiment [3], in experiment [7], in experiment [8] and in experiment [4] was “inactive” in each case. In experiment [9], the Potency result was “inactive”.
In the case of `CC1CC(C)C(=O)C1=O` (configuration not stated), the Potency result in experiment [1], in [2], in experiment [3], in [7], in experiment [8] and in experiment [4] was “inactive” each time. Also, the Potency result in experiment [9] was “inactive”.
Turning to `Oc1c(I)cc(I)c2cccnc12`, the Potency in experiment [1] is 29.8 µM (active). The Potency result in [2], in experiment [3], in experiment [7], in experiment [4], in experiment [5] and in [9] was “inactive” in each case.
Consider `CC(=O)NC1(c2cccc(F)c2)CCN(CC[C@@]2(c3ccc(Cl)c(Cl)c3)CN(c3ccccc3)C(=O)CO2)CC1`, for which the Potency is 54.6 µM (active) in experiment [1], 54.6 µM (active) in experiment [10] and 43.4 µM (active) in [4]. Also, the Potency entry in experiment [2], in [8] and in experiment [9] was “inactive” each time.
For the compound `C[C@@H](O[C@H]1OCCN(Cc2n[nH]c(=O)[nH]2)[C@H]1c1ccc(F)cc1)c1cc(C(F)(F)F)cc(C(F)(F)F)c1`, the Potency in experiment [1] was 26.6 µM (active); in experiment [5] it was 29.8 µM (active). Further, the Potency entry in experiment [2], in [10] and in experiment [6] was “inactive” each time.
On to `CN1C(=O)N(c2ccccc2Br)Cc2cnc(Nc3ccc4c(c3)OCC(CO)O4)nc21` (configuration not stated), for which the Potency in experiment [1] was 27.3 µM (active); in experiment [2] it was 20 µM (active); in experiment [3], 30.6 µM (active); in [4] it was 21.7 µM (active). Besides, the Potency entry in experiment [6] is “inactive”.
For the compound `O=C(OCC(O)CO)c1ccccc1Nc1ccnc2cc(Cl)ccc12` (configuration not stated), in experiment [1], the Potency was 29.8 µM (active). Further, the Potency entry in experiment [3], in [10], in experiment [7], in [8], in experiment [4] and in experiment [5] was “inactive” in each case. Moreover, the Potency entry in experiment [6] was “inactive”.
Regarding `CCC1(CO)COCOC1`, the Potency entry in [1], in experiment [2], in experiment [3], in experiment [4], in [5] and in experiment [6] was “inactive” throughout. Also, in experiment [9], the Potency result was “inactive”.
For the compound `Cc1c(C)c2c(c(C)c1OC(=O)CCC(=O)OCCO)CC[C@@](C)(CCC[C@H](C)CCC[C@H](C)CCCC(C)C)O2`, the Potency entry in experiment [1], in [2], in experiment [7], in experiment [8], in [6] and in [9] was “inactive” each time. Further, the Potency in [5] is 21.1 µM (active).
As to `CCCCN(CCCC)C(C(N)=O)c1ccc(OC)cc1` (configuration not stated), the Potency entry in experiment [1], in [2], in experiment [3], in experiment [7] and in experiment [4] was “inactive” throughout.
With `Cc1cscn1`, the Potency result in [1], in experiment [2], in [3], in experiment [4] and in experiment [9] was “inactive” throughout.
`COc1cc(C(=O)NC2CCN(C)CC2)ccc1Nc1ncc2c(n1)N(C1CCCC1)CC(F)(F)C(=O)N2C`: the Potency is 31.5 µM (active) in experiment [1], 8.88 µM (active) in experiment [7], 35.3 µM (active) in [4] and 2.5 µM (active) in experiment [6]. Also, the Potency entry in experiment [2], in experiment [8], in experiment [5] and in experiment [9] was “inactive” throughout.
Consider `CC(C)C=O`, for which the Potency result in [1], in [3], in experiment [10], in [7], in [8] and in experiment [4] was “inactive” throughout. For the same compound, the Potency result in experiment [5], in experiment [6] and in experiment [9] was “inactive” in each case.
